Shown are actives, neighbours in structure and some others; about 2.7% of the full set was active somewhere.
MRP reversal: reversal of MRP1-mediated doxorubicin resistance, primary screen, H69AR cells, doxorubicin co-treatment; H69AR cells + 2 uM doxorubicin, CellTiter-Glo, 72 h; differential viability (reversal), % at 10 µM; hit rate 0.04% among 85,000;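 active = viability drop by adding the cancer drug above about 55%, with treated viability meeting a 40% cutoff, limit read from the data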;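 also: viability without doxorubicin minus viability with 2 µM doxorubicin for each compound; larger differential means the compound sensitizes cells more to doxorubicin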
ERb coact inh: inhibitors of ERβ-SRC1 coactivator interaction, primary screen, biochemical, TR-FRET, ERβ LBD, SRC-1 peptide. inhibition, % at 25.6 µM. hit rate 1.3% among 86,000. Estrogen receptor beta (Homo sapiens), Q92731. TR-FRET ER-beta LBD / SRC1-Cy5 peptide binding; receptor agonist-loaded with 1 µM estradiol;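 active = compounds whose percent inhibition of the receptor-coactivator binding signal exceeds about 50% in the single-dose screen, limit read from the data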;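 also: 0% = receptor plus peptide wells without compound and 100% = peptide-only wells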
Target sequence (Q92731 whole entry, looked up, the tested form may be a part): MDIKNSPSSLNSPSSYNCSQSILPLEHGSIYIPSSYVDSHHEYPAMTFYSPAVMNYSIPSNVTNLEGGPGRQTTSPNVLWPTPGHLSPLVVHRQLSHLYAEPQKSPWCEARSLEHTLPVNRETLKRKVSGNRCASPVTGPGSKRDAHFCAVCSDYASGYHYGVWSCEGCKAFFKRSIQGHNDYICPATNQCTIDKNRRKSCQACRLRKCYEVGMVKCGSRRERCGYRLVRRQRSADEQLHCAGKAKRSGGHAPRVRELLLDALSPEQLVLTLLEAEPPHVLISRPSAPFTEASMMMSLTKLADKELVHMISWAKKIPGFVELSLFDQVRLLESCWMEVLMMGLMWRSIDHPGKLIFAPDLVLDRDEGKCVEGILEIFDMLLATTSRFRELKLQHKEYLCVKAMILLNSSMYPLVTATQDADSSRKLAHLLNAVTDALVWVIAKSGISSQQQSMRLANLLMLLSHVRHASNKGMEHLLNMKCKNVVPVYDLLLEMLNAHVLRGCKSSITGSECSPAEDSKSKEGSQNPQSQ
ERa coact inh: ERα–SRC-1 coactivator interaction inhibitors, primary screen, biochemical, TR-FRET, ERα LBD, estradiol-bound | hit rate 1.7% among 86,000 | TR-FRET ER-alpha LBD / SRC-1 peptide | Estrogen receptor (Homo sapiens), P03372 | inhibition, % at 25.6 µM; in the data active = inhibition above about 50%;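 also: 0% = receptor plus peptide control and 100% = peptide only without receptor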
MRP1 act: H69AR viability gain despite doxorubicin, primary screen, MRP-1 activator project, H69AR cells, CellTiter-Glo | viability rescue | viability increase, % at 10 µM | hit rate 0.61% among 140,000;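 active = viability gain under doxorubicin at or above a set limit, the compound median plus 3 SD, cut at about 4.7% in these data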;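 also: MRP-1 overexpressing cells given doxorubicin 25 µM after compound pretreatment; 18-22 h compound pretreatment then 72 h with doxorubicin before readout; 0% = doxorubicin-only wells and 100% = vehicle-treated cells without doxorubicin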
ERa coact pot: enhancers of ERα–SRC-1 coactivator binding, primary screen, biochemical, TR-FRET, ERα LBD, low estradiol. hit rate 1.3% among 86,000. AID 639, 2007. coactivator binding (% of control), % at 25.6 µM. Estrogen receptor (Homo sapiens), P03372. TR-FRET ERalpha-LBD/SRC-Cy5 coactivator binding, 2 h; 100 = basal binding, no effect; in the data active = activity above about 200%;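 also: binding measured in presence of low estradiol as agonist stimulus; 0% = peptide alone without receptor and 100% = receptor with peptide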
* marks the source's active call; other numbers are inactive results; nt = no result shown; ! = not active in a repeat; [ ] = dose if it differs, or a comment.

SMILES	MRP reversal	ERb coact inh	ERa coact inh	MRP1 act	ERa coact pot
Cc1ccc(Sc2c(C)nn(C(=O)c3cccc(S(=O)(=O)N4CCOCC4)c3)c2C)cc1	-1	14	18	-2	237*[fluorescence artefact?]
CCN(CC)C(=S)Nc1ccc(Cl)c(Cl)c1	nt	nt	nt	-2	nt
COc1ccc(OC)c(N(CC(N)=O)S(=O)(=O)c2ccc(OC)c(OC)c2)c1	25	-7	2	0	99
COC(=O)Cc1csc(N)n1	-11	63*![fluorescence artefact?]	-4	-1	109
N#Cc1c(NC(=O)c2ccncc2)sc2c1CCC2	-14	91*[fluorescence artefact?]	91*[fluorescence artefact?]	-3	10
CCNC(=O)CC1C(=O)N(c2ccccc2)C(=O)N1CCc1ccc(OC)cc1 (centres undefined)	-9	-12	-16	-2	162
C=CCn1cnc2c(c1=O)c1nc3ccccc3nc1n2/N=C/c1cccc(OC)c1OC	1	-1	85*[fluorescence artefact?]	nt	66
CCCSc1nc(C)nc2c1c(=O)n(C)c(=O)n2C	14	10	21	-1	87
Nc1ccc(N2CCCCCC2)cc1	-3	93*[fluorescence artefact?]	97*[fluorescence artefact?]	-5	16
COCCCNC(=O)Cn1cc2c(n1)CCC(C)C2 (centres undefined)	0	-1	13	-1	205*
CCCCc1cc2c(c(NC(=O)CC)n1)c(=O)oc1ccccc12	4	40	62*[fluorescence artefact?]	-2	121
C=CCNC(=O)/C(C#N)=C/c1ccc(OS(=O)(=O)c2ccc(C)cc2)c(OC)c1	nt	nt	nt	-5	nt
Cc1ccc(S(=O)(=O)CCC(=O)OCC(=O)Nc2ncc(Cl)cc2Cl)cc1	-1	5	-4	-1	108
CCC1=NN(C(=O)c2cccnc2)C(O)(C(F)(F)F)C1 (centres undefined)	nt	nt	nt	1	nt
Cc1cccc(OCC(=O)Nc2ccc(N3CCN(C(=O)c4ccco4)CC3)cc2)c1	nt	nt	nt	-3	nt
COc1ccc(CNC(=O)C2CC(c3cccc(OC)c3)=NO2)cc1 (centres undefined)	12	73*[fluorescence artefact?]	-6	-3	108
COC(=O)c1ccc(CSc2nc3c(c(=O)n2-c2ccc(C)cc2)SCC3)o1	26	27	21	0	336*[fluorescence artefact?]
COc1ccc(-n2nccc2-c2nn(-c3cccc(OC)c3)c(=O)n(C)c2=O)cc1	-1	-13	2	-2	122
O=C(c1ccco1)N1CCN(C(=O)c2cc(-c3ccccc3)nc3ccccc23)CC1	-6	-16	-3	-4	95
Cc1occc1C(=O)NCc1cccc(CNC(=O)c2ccoc2C)c1	5	-8	65*	-1	131
O=C(c1ccco1)N1CCN(c2ccc(Cl)cc2)CC1	7	-4	6	1	121
N#Cc1cc2c(=O)n3ccccc3nc2n(CCCn2ccnc2)c1=N	11	56*	35	-3	61
CCOc1ccc(OCc2cccc(C(=O)O)c2)cc1	nt	nt	nt	-2	nt
COc1ccc(CCNC(=O)CSc2nncs2)cc1	nt	nt	nt	0	nt
CC(=O)Nc1nc(CC(C)C)cc2c1c(=O)oc1ccccc12	-10	43	1	-1	107
Clc1ccc(CSc2ncn[nH]2)cc1	-2	3	-1	5.9*	120
C=CCn1c(SCC(=O)Nc2sccc2C(N)=O)nc2ccc(Cl)cc2c1=O	-23	47	64*[fluorescence artefact?]	2	122
COc1cccc(OC)c1C(=O)N1CCN(c2ccccn2)CC1	-20	52*[fluorescence artefact?]	-30	-1	117
COc1ccc(/C(O)=C/c2nc3ccc(C(=O)NCCc4cccc(C)c4)cc3[nH]c2=O)cc1OC	nt	nt	nt	-6	nt
COCCn1c(-c2ccccc2Cl)nc2c(c(=O)c3ccccc3n2C)c1=O	nt	nt	nt	-3	nt
